Results filed as inconclusive are left out. Activity calls are given as the source filed them. Unless noted, calls come from the whole dose curve; as a rule, active = well fitted curve in the direction sought with a large enough effect in the repeat runs; inconclusive = weak or mixed curves; inactive = no such curve, though single readings can be large; an effect the other way counts as inactive or inconclusive.
Tests used:
[1] = A CellTox Green Cytotoxicity Assay to monitor cytotoxicity in HepG2 cells - 0 hour (AID 1224882); note: nearly all actives have a fitted effect of over 35% in size
Outline: (§1)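 Real-time, homogeneous cytotoxicity readout: dead-cell DNA staining by CellTox Green in HepG2 monolayers, fluorescence measured at timed intervals up to 40 h of continuous compound exposure.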

[2] = A CellTox Green Cytotoxicity Assay to monitor cytotoxicity in HepG2 cells - 32 hour (AID 1224883); note: nearly all actives have a fitted effect of over 50% in size
Outline: as §1

[3] = A CellTox Green Cytotoxicity Assay to monitor cytotoxicity in HEK293 cells - 8 hour (AID 1224884); note: nearly all actives have a fitted effect of over 35% in size
Outline: (§2)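 Cytotoxicity was tracked continuously in HEK293 cells by a DNA-binding dye excluded from viable cells. Compounds were transferred in DMSO 5 h after seeding; fluorescence was recorded at intervals up to 40 h.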

[4] = qHTS RealTime-Glo MT Cell Viability Assay in HepG2 cells - 16 hour (AID 1224885); note: nearly all actives have a fitted effect of over 50% in size
Outline: (§3)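 Tox21 10K library screened in qHTS format on HepG2 cells carrying RealTime-Glo reagents. Compounds were added after a 5 h preincubation, and the luminescent signal from continuous culture was measured repeatedly during 40 h treatment.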

[5] = qHTS RealTime-Glo MT Cell Viability Assay in HEK293 cells - 24 hour (AID 1224886); note: top concentration of the series differs between compounds; nearly all actives have a fitted effect of over 50% in size
Outline: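 Luminescence generated by NanoLuc from substrate produced by living HEK293 cells served as the viability signal. Each value reflects the reading at its stated time point during continuous 40 h compound exposure at 37 C.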

[6] = qHTS RealTime-Glo MT Cell Viability Assay in HEK293 cells - 8 hour (AID 1224887); note: top concentration of the series differs between compounds; nearly all actives have a fitted effect of over 50% in size
Outline: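 Nonlytic bioluminescent viability monitoring. HEK293 at 600 cells/well with reagent; 5 h settle; compound transfer by pintool; plates held at 37 C and read at set time points.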

[7] = A CellTox Green Cytotoxicity Assay to monitor cytotoxicity in HEK293 cells - 16 hour (AID 1224888); note: nearly all actives have a fitted effect of over 35% in size
Outline: as §2

[8] = qHTS RealTime-Glo MT Cell Viability Assay in HepG2 cells - 0 hour (AID 1224889); note: nearly all actives have a fitted effect of over 50% in size
Outline: as §3

[9] = A CellTox Green Cytotoxicity Assay to monitor cytotoxicity in HepG2 cells - 8 hour (AID 1224890); note: nearly all actives have a fitted effect of over 45% in size
Outline: as §1

[10] = qHTS assay to identify small molecule antagonists of the estrogen receptor alpha (ER-alpha) signaling pathway using the BG1 cell line in the presence of 0.1 nM 17-beta-estradiol - cell viability counter screen (AID 1259241); note: nearly all actives have a fitted effect of over 40% in size
Outline: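 In this screen, hormone-deprived VM7Luc4E2 cells were seeded at 4,000 per well, dosed with compound and 0.1 nM estradiol final, and incubated 22 hr at 37C and 5% CO2; fluorogenic live-cell protease signal reported viability.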

[11] = qHTS assay to identify small molecule antagonists of the androgen receptor (AR) signaling pathway using the MDA cell line in the presence of 0.5 nM R1881 - cell viability counter screen (AID 1259242); note: nearly all actives have a fitted effect of over 45% in size
Outline: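 Cytotoxicity toward MDA-kb2 cells is measured by CellTiter-Fluor live-cell protease fluorescence after 16 hr compound exposure at 37C in the presence of 0.5 nM R1881 stimulator.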

[12] = target: Estrogen receptor (Homo sapiens) (UniProt P03372); experiment: qHTS assay to identify small molecule antagonists of the estrogen receptor alpha (ER-alpha) signaling pathway using the BG1 cell line in the presence of 0.1 nM 17-beta-estradiol (AID 1259244); note: nearly all actives have a fitted effect of over 50% in size
Sequence of Estrogen receptor (Homo sapiens) (P03372 whole entry, looked up): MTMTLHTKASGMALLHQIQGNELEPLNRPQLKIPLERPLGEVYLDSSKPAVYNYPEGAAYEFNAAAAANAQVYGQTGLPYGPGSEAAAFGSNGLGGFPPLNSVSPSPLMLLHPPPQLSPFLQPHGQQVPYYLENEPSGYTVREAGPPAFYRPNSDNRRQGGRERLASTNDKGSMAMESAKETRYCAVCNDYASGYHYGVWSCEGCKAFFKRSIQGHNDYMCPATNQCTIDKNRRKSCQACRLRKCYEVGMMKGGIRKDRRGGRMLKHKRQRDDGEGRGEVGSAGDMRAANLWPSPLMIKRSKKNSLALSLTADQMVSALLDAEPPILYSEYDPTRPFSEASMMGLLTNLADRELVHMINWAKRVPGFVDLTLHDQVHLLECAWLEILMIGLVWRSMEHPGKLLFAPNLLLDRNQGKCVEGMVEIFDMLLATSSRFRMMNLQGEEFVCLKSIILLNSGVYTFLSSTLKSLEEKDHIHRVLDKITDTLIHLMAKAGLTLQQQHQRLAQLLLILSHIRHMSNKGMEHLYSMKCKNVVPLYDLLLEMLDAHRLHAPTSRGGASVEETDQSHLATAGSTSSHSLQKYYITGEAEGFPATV
Outline: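 After 5 days in hormone-depleted medium (charcoal-stripped serum, no phenol red), VM7Luc4E2 cells were seeded, incubated 24 h, then co-treated with compound and 0.1 nM (final) estradiol for 22 h before luminescence detection.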

[13] = qHTS assay to identify small molecule HDAC inhibitors (AID 1259364); note: top concentration of the series differs between compounds; nearly all actives have a fitted effect of over 45% in size
Outline: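 Homogeneous cell-based luminescent assay of endogenous class I/II HDAC activity; HCT-116 cells, 2 h compound exposure, 30 min HDAC-Glo development at RT.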

[14] = qHTS assay to identify small molecule HDAC inhibitors - cell viability counter screen (AID 1259365)
Outline: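 Measured quantity is CellTiter-Glo luminescence from wild-type HCT-116 cells after compound incubation of 2hr at 37C, 5% CO2; reagent developed 30min at room temperature.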

[15] = qHTS assay to identify small molecule agonists of the sonic hedgehog signaling (Shh) pathway - cell viability counter screen (AID 1259366); note: nearly all actives have a fitted effect of over 50% in size
Outline: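 In quantitative high-throughput format, 3T3 Gli1-Luc cells were exposed to compounds for 24hr and multiplexed for viability using CellTiter-Fluor, incubated 1hr at 37C before the fluorescence read.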

[16] = qHTS assay to identify small molecule antagonists of the sonic hedgehog signaling (Shh) pathway - cell viability counter screen (AID 1259367); note: nearly all actives have a fitted effect of over 55% in size
Outline: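 Cells: 3T3 Gli1-Luc, 2,000/well, 4 hr pre-incubation. Compounds in DMSO, then conditioned medium. Incubation 24 hr, 37C, 5% CO2. CellTiter-Fluor at 23 hr, 1 hr, fluorescence.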

[17] = qHTS assay to identify small molecule agonists of the sonic hedgehog signaling (Shh) pathway (AID 1259368; calls by dose curve;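 note: NIH/3T3-derived 3T3Gli1-Luc cells carrying a stable Gli1-driven firefly luciferase reporter; series mostly up to about 92 µM; nearly all actives have a fitted effect of over 15% in size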)
Outline: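 Steps: seed 3T3 Gli1-Luc cells, incubate 4 hr at 37 C, pin-transfer compounds in DMSO alongside a positive control, incubate 24 hr, add luciferase detection reagent, wait 30 min at room temperature, read luminescence.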

[18] = target: Androgen receptor (Homo sapiens) (UniProt P10275); experiment: qHTS assay to identify small molecule antagonists of the androgen receptor (AR) signaling pathway using the MDA cell line in the presence of 0.5 nM R1881 (AID 1259243); note: nearly all actives have a fitted effect of over 50% in size
Sequence of Androgen receptor (Homo sapiens) (P10275 whole entry, looked up): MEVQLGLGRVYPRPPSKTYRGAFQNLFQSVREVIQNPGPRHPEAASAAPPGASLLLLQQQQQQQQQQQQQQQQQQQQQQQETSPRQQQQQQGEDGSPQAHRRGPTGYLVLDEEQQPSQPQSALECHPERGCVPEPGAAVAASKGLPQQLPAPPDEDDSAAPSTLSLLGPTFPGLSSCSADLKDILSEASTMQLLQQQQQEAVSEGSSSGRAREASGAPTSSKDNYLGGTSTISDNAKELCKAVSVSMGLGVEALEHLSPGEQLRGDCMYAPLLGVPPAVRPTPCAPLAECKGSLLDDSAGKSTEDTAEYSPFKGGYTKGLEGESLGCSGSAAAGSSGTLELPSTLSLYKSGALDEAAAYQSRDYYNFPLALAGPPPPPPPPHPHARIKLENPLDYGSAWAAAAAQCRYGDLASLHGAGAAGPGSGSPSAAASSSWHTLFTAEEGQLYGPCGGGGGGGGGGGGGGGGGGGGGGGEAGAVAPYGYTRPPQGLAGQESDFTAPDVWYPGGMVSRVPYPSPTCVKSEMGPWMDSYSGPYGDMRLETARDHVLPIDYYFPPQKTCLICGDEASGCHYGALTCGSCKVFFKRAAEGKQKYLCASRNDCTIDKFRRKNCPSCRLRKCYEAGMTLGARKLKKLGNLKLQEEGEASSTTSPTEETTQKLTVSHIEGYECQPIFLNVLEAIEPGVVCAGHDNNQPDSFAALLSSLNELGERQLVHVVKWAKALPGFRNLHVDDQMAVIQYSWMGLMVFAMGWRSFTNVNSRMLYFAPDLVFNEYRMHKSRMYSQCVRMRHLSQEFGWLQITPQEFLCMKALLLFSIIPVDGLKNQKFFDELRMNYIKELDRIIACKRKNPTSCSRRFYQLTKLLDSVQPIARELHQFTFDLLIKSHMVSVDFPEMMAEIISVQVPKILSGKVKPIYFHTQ
Outline: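 Steps: seed MDA-kb2 cells, incubate 5 hr at 37C; pin-transfer compounds in DMSO; add R1881 to 0.5 nM final; incubate 16 hr; add ONE-Glo, wait 30 min at room temperature; read luminescence.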

[19] = qHTS assay to identify small molecule antagonists of the sonic hedgehog signaling (Shh) pathway (AID 1259369; calls by dose curve; note: nearly all actives have a fitted effect of over 45% in size)
Outline: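 Inhibition of Shh signalling is measured as reduced Gli1-response-element firefly luciferase output in an NIH/3T3-derived stable reporter clone stimulated with conditioned medium for 24hr.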

Measured: Potency

Clc1nc2ccccc2s1
not listed: [18] | [19]
inactive: all other assays above

CC1CNCC(C)O1 (centres undefined)
not listed: [13] | [19]
inactive: all other assays above

CC(COC(=O)c1ccccc1)OC(=O)c1ccccc1 (centres undefined)
not listed: [18] | [19]
inactive: all other assays above

CCCCCCCC(OC)OC
not listed: [16] | [19]
inactive: all other assays above

CCCCCCCCC(C)=O
inactive: all assays above

OCCCCl
not listed: [14] | [15]
inactive: all other assays above

CC(=O)O[C@@H]1C[C@@H]2CC[C@@]1(C)C2(C)C
not listed: [12] | [14] | [15]
inactive: all other assays above

Cn1cccc1
inactive: all assays above

— PubChem BioAssay (Tox21)
